# Unmarked numbers belong to inactive results.
# Test system: Vero E6 infected with SARS-CoV-2
# Assay: inhibition of SARS-CoV-2 cytopathic effect; higher = more antiviral protection, active = above 15
# Details: 48 h
SMILES,inhibition of SARS-CoV-2 cytopathic effect (1 nM) [%],inhibition of SARS-CoV-2 cytopathic effect (8.33 nM) [%],inhibition of SARS-CoV-2 cytopathic effect (100 nM) [%],inhibition of SARS-CoV-2 cytopathic effect (833.33 nM) [%],inhibition of SARS-CoV-2 cytopathic effect (10000 nM)
COc1ccc(OC)c(CN(C(C)=O)c2cc(F)ccc2Oc2ccccc2)c1,1.17,-0.16,4.26,3.55,2.47%
CCOc1cc(C(C)(C)C)ccc1C1=N[C@@](C)(c2ccc(Cl)cc2)[C@@](C)(c2ccc(Cl)cc2)N1C(=O)N1CCN(CCCS(C)(=O)=O)CC1,-1.23,-0.35,1.86,1.64,5.99%
O=c1[nH]c2cc(C(F)(F)F)c(N3CCOCC3)cc2n(CP(=O)(O)O)c1=O,0.45,0.83,-1.59,1.35,-2.92%
O=c1[nH]c(=O)n([C@H]2C[C@H](O)[C@@H](CO)O2)cc1I [idoxuridine],1.04,-1.19,2.65,-0.31,-2.33%
O=c1ccn([C@@H]2O[C@H](CO)[C@@H](O)[C@H]2O)c(=O)[nH]1 [uridine],0.24,0.14,0.2,-1.16,2.27%
CCCC[C@@H](NC(=O)[C@@H](Cc1cn(C(=O)OC)c2ccccc12)NC(=O)[C@H](CC(C)(C)C)NC(=O)N1[C@H](C)CCC[C@@H]1C)C(=O)O,1.03,2.89,1.32,-1.6,1.29%
CCc1cc2c(cc1N1CCC(N3CCOCC3)CC1)C(C)(C)c1[nH]c3cc(C#N)ccc3c1C2=O [alectinib],0.52,1.4,-0.38,-1.14,0.15%
Oc1ccc([C@H]2COc3cc(O)ccc3C2)cc1 [equol],-2.73,-1.03,-2.88,3.83,0.31%
CN(Cc1cnc2nc(N)nc(N)c2n1)c1ccc(C(=O)N[C@@H](CCC(=O)O)C(=O)O)cc1 [methotrexate],-1.04,-0.21,-0.4,2,-1.41%
CCN(c1cc(-c2ccc(CN3CCOCC3)cc2)cc(C(=O)NCc2c(C)cc(C)[nH]c2=O)c1C)C1CCOCC1 [tazemetostat],2.86,0.49,3.47,0.53,-0.93%
C[C@]12CC[C@H]3[C@@H](CCC4=CC(=O)CC[C@@H]43)[C@@H]1CC[C@@H]2O [Nandrolone],-1.64,-1.9,-1.06,1.95,-0.94%
Nc1nc(Cl)nc2c1ncn2[C@@H]1O[C@H](CO)[C@@H](O)[C@H]1O [2-chloroadenosine],1.66,0.54,-0.34,-0.32,-2.2%
CC1(C)S[C@@H]2[C@H](N3C(=O)[C@@H](c4ccccc4)NC3(C)C)C(=O)N2[C@H]1C(=O)O [hetacillin],-0.32,0.69,0.82,2.11,2.77%
Cn1nnc(-c2ccc(-c3ccc(N4C[C@H](CO)OC4=O)cc3F)cn2)n1 [tedizolid],-0.87,1.38,-1.69,0.43,-0.79%
O=C(O)CCc1ccc(NCc2cccc3c2CCCN3CCOc2ccccc2)cc1F,2.94,4.34,-0.81,1.53,0.9%
O=C(O)CN1C(=O)c2cccc3cccc(c23)C1=O [alrestatin],5.18,3.1,3.59,4.81,1.83%
Cn1nnc(-c2ccc(-c3ccc(N4C[C@H](COP(=O)(O)O)OC4=O)cc3F)cn2)n1 [tedizolid-phosphate],-1.65,-1.24,-0.65,1.74,1.44%
CCN(CC)CCOC(=O)C(Cc1cccc2ccccc12)CC1CCCO1 (mixture of isomers) [naftidrofuryl],0.67,-0.29,2.4,1.45,-1.13%
Nc1ccccc1S(N)(=O)=O [2-aminobenzenesulfonamide],0.91,2.45,3.94,3.53,-0.71%

SMILES,inhibition of SARS-CoV-2 cytopathic effect (1 nM) [%],inhibition of SARS-CoV-2 cytopathic effect (8.33 nM) [%],inhibition of SARS-CoV-2 cytopathic effect (100 nM) [%],inhibition of SARS-CoV-2 cytopathic effect (833.33 nM) [%],inhibition of SARS-CoV-2 cytopathic effect (10000 nM)
Clc1ccc(Nc2nnc(Cc3ccncc3)c3ccccc23)cc1 [vatalanib],0.19,-1.32,0.29,3.79,1.06%
O=S(=O)(c1cccc2c(O)nccc12)N1CCCNCC1 [hydroxyfasudil],-1.12,-1.29,-1.81,-2.35,-0.71%
O=C(O)c1cc(C(=O)O)c(C(=O)N(Cc2cccc(Oc3ccccc3)c2)[C@H]2CCCc3ccccc32)cc1C(=O)O,0.03,-0.1,-1.42,-0.62,0.42%
O=C(NCc1ccncc1)C12CC3CC(C1)CC(c1ccc(Cl)cc1)(C3)C2,2.05,-4,-2.61,-2.22,-5.2%
O=C(CCCCCCCn1cc(-c2cccnc2)nn1)Nc1ccccc1-c1ccccc1,0.38,-1.7,-14.1,-14.7,-12.8%
CC(CCc1ccc(O)cc1)NCC(O)c1ccc(O)cc1 (stereo not given) [ractopamine],-2.7,-0.49,-1.47,-0.11,1.53%
CCN(CC)CCCC(C)Nc1nc(C)cc(Nc2ccc3nc(C)cc(N)c3c2)n1 (stereo not given),-1.23,-0.04,1.43,-0.56,0.17%
COc1c(-c2ccc3cc(NS(C)(=O)=O)ccc3c2)cc(-n2ccc(=O)[nH]c2=O)cc1C(C)(C)C [dasabuvir],1.02,-0.41,0.27,1.41,2.61%
CC1(C)O[C@@H]2C[C@H]3[C@@H]4CCC5=CC(=O)CC[C@]5(C)[C@@]4(F)[C@@H](O)C[C@]3(C)[C@]2(C(=O)CCl)O1 [halcinonide],2.25,1.06,-0.43,-0.9,-0.92%
C[C@H]1O[C@H](O[C@H]2[C@H](O)[C@@H](O)[C@@H](O[C@H]3[C@H](O)[C@@H](O)C(O)O[C@@H]3CO)O[C@@H]2CO)[C@H](O)[C@@H](O)[C@@H]1N[C@H]1C=C(CO)[C@@H](O)[C@H](O)[C@H]1O (stereo not given in full) [acarbose],0.51,1.35,-0.08,-0.03,-0.32%
C[S+]([O-])CCCCN=C=S (stereo not given) [sulforaphane],-7.22,-6.04,-3.89,-3.35,35.2% (active)
CNC(=O)[C@@H](c1ccccc1)N1CCc2cc(OC)c(OC)cc2[C@@H]1CCc1ccc(C(F)(F)F)cc1 [almorexant],2.74,2.39,2.44,1.95,1.06%
C[C@@H]1c2ccccc2CN1CC1=NCCN1 (racemic),-1.04,-0.79,-0.96,1.02,-0.71%
O=C(Nc1cccnc1)N1CCC(Cc2cccc(Oc3ccc(C(F)(F)F)cn3)c2)CC1,0.55,-2.38,-1.02,3.15,-28.6%
Nc1nc2c(ncn2COC(CO)CO)c(=O)[nH]1 [ganciclovir],0.29,0.09,2.75,-1.42,-1.71%
CC(O)(C(=O)Nc1ccc(S(=O)(=O)c2ccccc2)cc1)C(F)(F)F (stereo not given),1.63,1.61,2.14,-0.08,14.1%
O=C1c2c(O)cc(O)cc2O[C@H](c2ccc(O)c(O)c2)[C@H]1O [taxifolin],0.69,1.31,0.66,0.83,2.25%
COc1cc(C(C)=O)ccc1O [apocynin],0.03,-1.17,-2.23,-0.09,1.17%
O=S(=O)(O)Oc1ccc(C(c2ccc(OS(=O)(=O)O)cc2)c2ccccn2)cc1 [sodium-picosulfate],-1.14,-0.13,0.34,5.9,-5.74%
